Laboratory results taken from PubChem BioAssay (Tox21).
Results filed as inconclusive are left out. Entries that show only a call come without a potency. Activity calls are given as the source filed them. Calls follow the shape of the dose curve; as a rule, active = well fitted cell-killing curve with a large enough effect in the repeat runs; inconclusive = weak or mixed curves, or effect the other way; inactive = flat fitted curve, though single readings scatter.

Assay: cAMP Responsive Elements (CRE) small molecule agonists, cell-based qHTS assay: qHTS cell viability counter screen (AID 2060914); also: nearly all actives have a fitted effect of over 50% in size
Conditions: CRE-bla HEK293T viability, CellTiter-Glo luminescence, 5 h; series mostly up to 92.4 µM
How it was run: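 Cytotoxicity counter screen multiplexed with the CRE-bla reporter assay in HEK 293T cells: 3 h compound exposure at 37 °C, followed by CellTiter-Glo luminescence measured in the same wells.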

Row | SMILES | Potency | activity change, negative = cytotoxicity
1 | CC(C)(C)c1ccc(N)cc1 | inactive | 
2 | CN(C)Cc1ccccc1O | inactive | 
3 | CC(Oc1cc(Cl)ccc1Cl)C(=O)O (stereo not given) | inactive | 
4 | C=C/C(C)=C/C/C=C(\C)CCC=C(C)C | inactive | 
5 | NC(=O)n1c(O)c(C(=O)c2cccs2)c2cc(Cl)ccc21 | inactive | 
6 | COc1ccc([C@@H]2Sc3ccccc3NC(=O)[C@@H]2O)cc1 | inactive | 
7 | CO[C@@H]1[C@H](OC(=O)/C=C/C=C/C=C/C=C/C(=O)O)CC[C@]2(CO2)[C@H]1[C@@]1(C)O[C@@H]1CC=C(C)C | inactive | 
8 | CNCCC(Oc1ccc(C(F)(F)F)cc1)c1ccccc1 (stereo not given) | inactive | 
9 | CCCC(C)CC (stereo not given) | inactive | 
10 | Cn1cnc2c(=O)[nH]c(N)nc21 | inactive | 
11 | CCCCC(CC)C(=O)O (stereo not given) | inactive | 
12 | O=C(Oc1cccc2cccnc12)c1ccccc1 | inactive | 
13 | Cc1cccc2sc(N)nc12 | inactive | 
14 | [Cl][Eu]([Cl])[Cl] | inactive | 
15 | COc1cc(Cl)ccc1Cl | inactive | 
16 | CCCCCCc1ccc(N)cc1 | inactive | 
17 | CC(C)CC(O)CC(C)C | inactive | 
18 | O=S(O)(O)=S |  | 9.38% [at 8.39 µM] (inactive)
19 | COC(=O)c1ccccc1C(=O)O | inactive | 
20 | CC1=Nc2ccccc2C1(C)C | inactive | 

Row | SMILES | Potency | activity change, negative = cytotoxicity
21 | Nc1cccc(S(=O)(=O)c2cccc(N)c2)c1 | inactive | 
22 | O=c1ccc2ccccc2o1 | inactive | 
23 | CN1CCN2c3ccccc3Cc3ccccc3C2C1 (stereo not given) | inactive | 
24 | CCCCCCCCOC(C)=O | inactive | 
25 | CC(=O)c1ccccc1O | inactive | 
26 | OCCC(F)(F)C(F)(F)C(F)(F)C(F)(F)C(F)(F)C(F)(F)C(F)(F)C(F)(F)F | inactive | 
27 | COCC(=O)O | inactive | 
28 | CO[Si](CCCOCC1CO1)(OC)OC (stereo not given) | inactive | 
29 | CCc1oc2ccccc2c1C(=O)c1cc(Br)c(O)c(Br)c1 | inactive | 
30 | Cc1cc(C)c(O)c(C(C)(C)C)c1 | inactive | 
31 | O=C(O)CC(=O)O | inactive | 
32 | CC(C(O)c1ccccc1)N(C)CCOC(c1ccccc1)c1ccccc1 (stereo not given) | inactive | 
33 | C=C(C)c1cccc(C(C)(C)N=C=O)c1 | inactive | 
34 | CCCCC(CC)COC(=O)c1ccc(O)cc1 (stereo not given) | inactive | 
35 | [Cl][Nd]([Cl])[Cl] | inactive | 
36 | C[C@]12CC[C@H]3C(=CCc4cc(O)ccc43)[C@@H]1CCC2=O | inactive | 
37 | COc1ccccc1N1CCN(CCCNc2cc(=O)n(C)c(=O)n2C)CC1 | inactive | 
38 | O=C1Nc2ccc(Cl)cc2[C@@](C#CC2CC2)(C(F)(F)F)O1 | inactive | 
39 | NC(=S)Nc1cccc2ccccc12 |  | -4.32% [at 8.39 µM] (inactive)
40 | CC(=O)CC(=O)Nc1ccccc1C | inactive | 
